# Data reported in PubChem BioAssay (NCATS).
# Inconclusive results are not listed. Unmarked numbers belong to inactive results. Calls come from the whole dose curve; as a rule, active = well fitted curve in the direction sought with a large enough effect in the signal ratio, with a control signal flat (not every such curve was filed as active); inconclusive = small, poorly fitted or top-dose-only effect, or a change in a side signal; inactive = no such curve, though single readings can be large or run the other way; the % refers to the signal ratio.
# Assay: qHTS Assay for Identification of Small Molecule Inducers of Hypoxia Response (AID 2120); note: 0% is about no effect
# Conditions: hypoxia response reporter cells, beta-lactamase ratio readout; series mostly up to 104 µM; activation: at the top concentration
# Source text: NIH Chemical Genomics Center [NCGC]
# NIH Molecular Libraries Screening Centers Network [MLSCN]
# National Institutes of Environmental Health Sciences [NIEHS]
# National Toxicology Program [NTP]
# Hypoxia-inducible factor-1 (HIF-1) is the major hypoxia-regulated transcription factor that controls cellular responses to low oxygen concentration. HIF-1 is composed of two subunits: hypoxia responsive HIF-1a and constitutively expressed HIF-1b, which is also known as aryl hydrocarbon receptor nuclear translocator. During hypoxic conditions, HIF-1a heterodimerizes with HIF-1b and translocates into the nucleus where the HIF-1 complex binds to the hypoxia-response element (HRE) and activates expression of target genes such as VEGF (vascular endothelial growth factor). The HIF-1 pathway is essential to normal growth and development, and is involved in the pathophysiology of cancer, inflammation, and ischemia.
# Using a beta-lactamase reporter-gene under control of the hypoxia response element, a cell-based assay [CellSensor(TM) HRE-bla ME-180 developed by Invitrogen Corp.] was used to measure hypoxia-induced signaling. Library compounds were measured for their ability to induce the reporter gene activity. Compounds were screened in a titration series in 1536-well format. The inducers were identified based on the AC50 values derived from the screening data.
# NCGC Assay Protocol Summary
# 2500 cells/5uL in Opti-MEM medium containing 0.5% dialyzed FBS, 0.1 mM NEAA, 1 mM sodium pyruvate and 10 mM HEPES was dispensed into 1536-well plates and cells were cultured at 37 degrees Celsius for 4-5 hours and then 23 nL of compounds or DMSO were delivered to each well using a pin tool. The plates were incubated at 37 degrees Celsius for 17 hours. 1 uL of CCF4-dye mixture was added to each well. After incubated at room temperature for 2.5 hours the plates were measured on an EnVision plate reader at Excitation 405nm, Emission1=460nm and Emission 2=530nm. The %Activity was determined from the ratio of 460nm/530nm.
row,SMILES,activation
1,CC(=O)OCC(COC(C)=O)OC(C)=O,0.555%
2,CCN(CC)C(=O)c1cccc(C)c1,1.32%
3,Cc1cc(C)nc(NS(=O)(=O)c2ccc(N)cc2)n1,1.37%
4,CC(=O)Nc1cccc(O)c1,-1.09%
5,O=C1C(c2[nH]c3ccccc3c2O)=Nc2ccccc21,2.57%
6,O=C(c1ccccc1)C(O)c1ccccc1 (stereo unspecified),-0.383%
7,FC(F)(F)C(Cl)Br (stereo unspecified),-0.645%
8,C=CCNC(N)=S,0.346%
9,CC(=O)Nc1ccccc1,-0.0488%
10,CCCC(O)C(CC)CO (stereo unspecified),0.205%
11,O=C1c2cccc(O)c2C(=O)c2c(O)cccc21,-0.911%
12,CCCCCCCC(=O)OCC(COC(=O)CCCCCCC)OC(=O)CCCCCCC,1.21%
13,CCCCCC(N)=O,0.848%
14,Cc1cc(=O)[nH]c(=S)[nH]1,-0.331%
15,COc1ccc(O)cc1,-0.141%
16,CC(=O)Nc1ccc(C(=O)O)cc1,-0.4%
